From PubChem BioAssay (Tox21) come the findings set out here.

Several values for one entry are separate records, joined by “and”; a condition that tells them apart may be missing. Identical values can stand only once. Records with an inconclusive call do not appear. A structure can be active in one record and inactive in another. Activity calls are given as the source filed them. Unless noted, calls follow the shape of the full dose curve.

Experiment [1] is described as follows: Nuclear factor erythroid 2-related factor 2/antioxidant responsive element (Nrf2/ARE) small molecule agonists: qHTS cell viability counter screen in human keratinocytes (AID 1919968; active = well fitted curve in the direction sought with a large enough effect in the repeat runs; an effect the other way counts as inactive or inconclusive; also: nearly all actives have a fitted effect of over 55% in size). The method in brief: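 Measured as CellTiter-Fluor fluorescence, this readout tracks cytotoxicity in the same wells as the ARE-luciferase screen. HaCaT reporter cells (1,500/well) received compounds after a 5 h pre-incubation and were exposed for 23 h.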
For orientation: qHTS replaces the single test concentration by a dilution series.

Experiment [2] can be described thus: Nuclear factor erythroid 2-related factor 2/antioxidant responsive element (Nrf2/ARE) small molecule agonists: luciferase reporter gene qHTS assay in human keratinocytes (AID 1919969; also: nearly all actives have a fitted effect of over 35% in size; also: potency is read from the fitted curve at half-maximal effect). (A reporter such as luciferase makes a cellular process visible.)
Experiment [3] has as its target Gonadotropin-releasing hormone receptor (Homo sapiens) (UniProt P30968). The experiment in a line: Human gonadotropin-releasing hormone receptor (GnRHR) small molecule agonists, calcium flux assay in GnRHR-HEK293 cells (AID 1920063). Also: nearly all actives have a fitted effect of over 35% in size. The method in brief:
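Fluorescence kinetics (480 nm excitation, 540 nm emission; 3 min, 1 s steps) report calcium mobilisation in human GnRHR-HEK293 cells in agonist mode. Dye incubation: 1 h, 37 C.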
(In general: A change in cytosolic calcium serves as a functional read-out for many receptors and channels.)

Experiment [4] has as its target KiSS-1 receptor (Homo sapiens) (UniProt Q969F8). Nature of the experiment: Human kisspeptin (KISS1R) small molecule agonists, calcium flux assay in KISS1R-HEK293 cells (AID 1920064; active = well fitted curve in the direction sought with a large enough effect in the repeat runs; an effect the other way counts as inactive or inconclusive). The method in brief:
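Measures KISS1R agonism through calcium-sensitive dye fluorescence in stably transfected HEK293 cells, read for 3 min after pin-tool compound delivery; 15-point titrations in triplicate.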

The nature of experiment [5]: p53 small molecule agonists, cell-based qHTS assay with human liver microsomes: qHTS cell viability counter screen (AID 1963579). Also: nearly all actives have a fitted effect of over 45% in size. Also: potency is read from the fitted curve at half-maximal effect. In short, it runs like this:
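Cytotoxicity counter screen: p53RE-bla, 4,000 cells/well; 5 h settle, 37 C/5% CO2; cpd + HLM 0.5 mg/mL + NADPH 0.5 mg/mL (final); 16 h, 37 C; CellTiter-Glo, 30 min RT, luminescence.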

A short description of experiment [6]: p53 small molecule agonists, cell-based qHTS assay with rat liver microsomes: qHTS cell viability counter screen (AID 1963580). Also: nearly all actives have a fitted effect of over 45% in size. The method in brief:
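In HCT-116 cells carrying a p53 response element-bla reporter, compounds were metabolically activated in situ by rat liver microsomes with NADPH over 16 h. Cell ATP content then served as the cytotoxicity measure.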

Experiment [7] is described as follows: p53 small molecule agonists, cell-based qHTS assay: qHTS cell viability counter screen (AID 1963581). Also: nearly all actives have a fitted effect of over 45% in size. In short, it runs like this:
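In the same plates used for the p53 bla reporter, HCT-116 cells given compounds for 16 h at 37 C received CellTiter-Glo; luminescence was recorded 30 min later at room temperature.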

Experiment [8] concerns the target 5-hydroxytryptamine receptor 2A (Homo sapiens) (UniProt P28223). Nature of the experiment: 5-hydroxytryptamine receptor 2A (HTR2A) small molecule agonists, cell-based qHTS assay (AID 1963587). Also: nearly all actives have a fitted effect of over 30% in size. In short, it runs like this: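 HTR2A-CHO cells, plated 18 h at 37 C/5% CO2, dye-loaded 1 h at 37 C; compounds in DMSO added by pin tool (agonist mode). Intracellular calcium flux read as kinetic fluorescence on FDSS over 2 min at 1 s intervals.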

The target of experiment [9] is Muscarinic acetylcholine receptor M1 (Homo sapiens) (UniProt P11229). The experiment in a line: Cholinergic receptor muscarinic 1 (CHRM1) small molecule antagonists, cell-based qHTS assay (AID 1963588). Also: nearly all actives have a fitted effect of over 40% in size. In short, it runs like this: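 CHRM1-CHO calcium-flux assay, antagonist mode. Cells were seeded 18 h, dye-loaded 1 h at 37 C and given compound for 5 min at RT, then acetylcholine was added at 50nM. FDSS fluorescence was read 3 min; 15 concentrations, three runs.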
Sequence of Muscarinic acetylcholine receptor M1 (Homo sapiens) (P11229 whole entry, looked up): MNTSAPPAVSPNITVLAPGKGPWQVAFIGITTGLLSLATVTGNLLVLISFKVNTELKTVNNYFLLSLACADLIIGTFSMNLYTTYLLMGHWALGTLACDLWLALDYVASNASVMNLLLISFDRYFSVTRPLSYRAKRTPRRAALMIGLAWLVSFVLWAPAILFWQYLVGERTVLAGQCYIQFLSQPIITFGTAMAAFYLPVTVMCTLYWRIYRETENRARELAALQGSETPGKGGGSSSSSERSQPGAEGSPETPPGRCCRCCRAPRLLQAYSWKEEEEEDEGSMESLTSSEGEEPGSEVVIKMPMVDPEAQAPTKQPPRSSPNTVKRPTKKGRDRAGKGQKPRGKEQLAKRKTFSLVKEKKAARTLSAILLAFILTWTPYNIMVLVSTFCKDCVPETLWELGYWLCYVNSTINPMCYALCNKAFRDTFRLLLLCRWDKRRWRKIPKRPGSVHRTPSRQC

For experiment [10] the target is unchanged. The experiment in a line: Cholinergic receptor muscarinic 1 (CHRM1) small molecule agonists, cell-based qHTS assay (AID 1963589). Also: nearly all actives have a fitted effect of over 35% in size. In short, it runs like this: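 Each compound was tested at 15 concentrations across three independent runs on dye-loaded CHO cells stably expressing human CHRM1, reading intracellular calcium fluorescence kinetically at 1 sec intervals.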

Experiment [11] in a line: cAMP Responsive Elements (CRE) small molecule agonists, cell-based qHTS assay (AID 1963590). In short, it runs like this:
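Cell line: CRE-bla HEK 293T; medium DMEM/10% dialyzed FBS/0.1 mM NEAA/1 mM pyruvate/25 mM HEPES; 3 h compound exposure; beta-lactamase FRET readout after 2 h substrate loading at RT.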

Experiment [12] in a line: cAMP Responsive Elements (CRE) small molecule antagonists, cell-based qHTS assay (AID 1963591; active = well fitted inhibition curve with a large enough effect in the signal ratio in the repeat runs, not every such curve was filed as active; the % refers to the signal ratio). In short, it runs like this:
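Inhibition of NKH477-driven (0.25 uM final) CRE-beta-lactamase signal in HEK293T cells, 3 h compound exposure at 37 °C, detected by FRET substrate fluorescence.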

For experiment [13], the target named is Beta-2 adrenergic receptor (Homo sapiens) (UniProt P07550). Nature of the experiment: Adrenergic beta2 receptor (ADRB2) small molecule antagonists, cell-based qHTS assay (AID 1963592). Also: series mostly up to about 92 µM; nearly all actives have a fitted effect of over 50% in size. The method in brief:
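Cells (CHO, stable ADRB2 overexpression) incubated 18-20hr at 37C; compounds added from DMSO; agonist mix (1nM isoproterenol, 100uM IBMX, 25uM Ro-20-1724) added; 0.5hr RT; d2-cAMP and anti-cAMP-cryptate added; 1hr RT; 665/615 nm read.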

Experiment [14] shares this target. Nature of the experiment: Adrenergic beta2 receptor (ADRB2) small molecule agonists, cell-based qHTS assay (AID 1963593).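 Also: CHO cells stably overexpressing human ADRB2.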 The method in brief: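 CHO cells stably over-expressing ADRB2 were plated overnight at 37C, then dosed with compounds plus a stimulation mix containing 100uM IBMX and 25uM Ro-20-1724 for 0.5hr at room temperature. cAMP was measured by HTRF competition, 1hr.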

Experiment [15] deals with D(2) dopamine receptor (Homo sapiens) (UniProt P14416). Nature of the experiment: Dopamine D2 receptor (DRD2) small molecule agonists, cell-based qHTS assay (AID 1963594). Also: nearly all actives have a fitted effect of over 35% in size. In short, it runs like this: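 HEK293 cells stably expressing DRD2 were cultured 24 h at 37 C, then given Ro20-1724 (0.1 mM final) and compounds for 10 min at room temperature. NKH477 (200nM) was then added for 30 min. cAMP was read by HTRF.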
Sequence of D(2) dopamine receptor (Homo sapiens) (P14416 whole entry, looked up): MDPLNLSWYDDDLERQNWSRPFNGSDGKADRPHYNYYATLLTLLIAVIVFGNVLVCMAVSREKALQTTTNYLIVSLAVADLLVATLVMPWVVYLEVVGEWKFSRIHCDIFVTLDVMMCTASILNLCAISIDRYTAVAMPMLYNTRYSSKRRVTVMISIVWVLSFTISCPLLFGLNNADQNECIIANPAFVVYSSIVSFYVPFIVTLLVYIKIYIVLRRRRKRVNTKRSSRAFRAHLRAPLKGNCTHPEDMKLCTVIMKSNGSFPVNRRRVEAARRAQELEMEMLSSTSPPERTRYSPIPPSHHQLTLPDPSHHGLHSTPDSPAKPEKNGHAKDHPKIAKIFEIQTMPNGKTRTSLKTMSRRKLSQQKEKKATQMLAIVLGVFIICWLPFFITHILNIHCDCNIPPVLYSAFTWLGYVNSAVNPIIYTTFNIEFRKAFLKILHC

Experiment [16] has the same target. Nature of the experiment: Dopamine D2 receptor (DRD2) small molecule antagonists, cell-based qHTS assay (AID 1963595; active = well fitted inhibition curve with a large enough effect in the signal ratio in the repeat runs, with a control signal flat; the % refers to the signal ratio). In short, it runs like this:
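Stable D2 receptor HEK293 line, 24 h after seeding. Compound preincubated 10 min, then quinpirole (12 nM) with forskolin analogue NKH477 (200 nM), 30 min, room temperature. Detection by time-resolved FRET of cAMP.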

Experiment [17] is described as follows: p53 small molecule agonists, cell-based qHTS assay (AID 1963582; active = well fitted activation curve with a large enough effect in the signal ratio in the repeat runs, not every such curve was filed as active; the % refers to the signal ratio). In short, it runs like this: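 Compounds are pin-transferred in DMSO onto p53RE-bla cells and incubated 16 h at 37 C. The B/G FRET beta-lactamase substrate is then applied for 2 h at RT and fluorescence recorded.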
The target in experiment [18] is 5-hydroxytryptamine receptor 2A (Homo sapiens) (UniProt P28223). Nature of the experiment: 5-hydroxytryptamine receptor 2A (HTR2A) small molecule antagonists, cell-based qHTS assay (AID 1963586). Also: nearly all actives have a fitted effect of over 45% in size. In short, it runs like this: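 Antagonist-mode intracellular calcium assay: DOI (4 nM) added after 5 min compound pre-incubation at room temperature to dye-loaded HTR2A-CHO cells. Fluorescence followed for 3 min, sampled every second.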
Sequence of 5-hydroxytryptamine receptor 2A (Homo sapiens) (P28223 whole entry, looked up): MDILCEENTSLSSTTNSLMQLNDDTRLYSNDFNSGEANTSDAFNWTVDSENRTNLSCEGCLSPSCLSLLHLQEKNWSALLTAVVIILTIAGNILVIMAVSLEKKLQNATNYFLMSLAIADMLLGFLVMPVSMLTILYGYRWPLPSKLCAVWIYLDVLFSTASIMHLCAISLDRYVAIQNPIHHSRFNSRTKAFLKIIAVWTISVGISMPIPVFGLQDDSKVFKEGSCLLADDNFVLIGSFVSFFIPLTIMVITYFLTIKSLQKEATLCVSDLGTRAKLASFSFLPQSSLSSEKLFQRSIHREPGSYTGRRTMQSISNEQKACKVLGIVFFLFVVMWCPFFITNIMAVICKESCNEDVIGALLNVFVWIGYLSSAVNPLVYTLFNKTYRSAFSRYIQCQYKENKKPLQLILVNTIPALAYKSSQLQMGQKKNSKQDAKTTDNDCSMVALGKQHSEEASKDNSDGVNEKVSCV

The nature of experiment [19]: p53 small molecule agonists, cell-based qHTS assay with human liver microsomes (AID 1963577). The method in brief: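 Fluorescence of the beta-lactamase reporter in p53RE-bla cells, detected with LiveBLAzer substrate (2 h, room temperature, dark), served as the read-out after 16 h compound exposure at 37 C with human liver microsomes and NADPH, each 0.5 mg/mL final.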

The nature of experiment [20]: p53 small molecule agonists, cell-based qHTS assay with rat liver microsomes (AID 1963578). In short, it runs like this: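 Cells carrying a p53 response element–beta-lactamase reporter were plated and rested 5 h, then dosed with compound in DMSO plus rat liver microsomes and NADPH, each at 0.5 mg/mL final. After 16 h at 37 C, LiveBLAzer substrate was added for 2 h.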

Sequence of Beta-2 adrenergic receptor (Homo sapiens) (P07550 whole entry, looked up): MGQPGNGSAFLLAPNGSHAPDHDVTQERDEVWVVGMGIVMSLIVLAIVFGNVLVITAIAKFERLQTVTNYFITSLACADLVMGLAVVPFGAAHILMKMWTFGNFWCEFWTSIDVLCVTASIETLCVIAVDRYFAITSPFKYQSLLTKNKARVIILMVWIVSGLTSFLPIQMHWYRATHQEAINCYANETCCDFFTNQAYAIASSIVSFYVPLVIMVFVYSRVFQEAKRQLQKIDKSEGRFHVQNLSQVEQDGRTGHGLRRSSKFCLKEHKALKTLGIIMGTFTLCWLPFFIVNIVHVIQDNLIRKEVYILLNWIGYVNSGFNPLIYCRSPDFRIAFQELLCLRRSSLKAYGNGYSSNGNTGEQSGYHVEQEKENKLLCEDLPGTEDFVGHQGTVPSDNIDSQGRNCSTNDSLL
Sequence of KiSS-1 receptor (Homo sapiens) (Q969F8 whole entry, looked up): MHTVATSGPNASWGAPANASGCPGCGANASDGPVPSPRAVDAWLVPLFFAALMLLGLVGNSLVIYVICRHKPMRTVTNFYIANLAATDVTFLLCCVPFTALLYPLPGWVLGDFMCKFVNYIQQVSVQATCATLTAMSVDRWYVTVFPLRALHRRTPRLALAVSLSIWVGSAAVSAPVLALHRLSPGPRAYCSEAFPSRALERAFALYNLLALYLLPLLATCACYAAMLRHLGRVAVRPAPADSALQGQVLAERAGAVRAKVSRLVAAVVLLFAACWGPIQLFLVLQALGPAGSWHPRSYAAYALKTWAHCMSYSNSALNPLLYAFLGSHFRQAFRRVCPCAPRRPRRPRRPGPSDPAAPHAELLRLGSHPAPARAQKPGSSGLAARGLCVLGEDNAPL
Sequence of Gonadotropin-releasing hormone receptor (Homo sapiens) (P30968 whole entry, looked up): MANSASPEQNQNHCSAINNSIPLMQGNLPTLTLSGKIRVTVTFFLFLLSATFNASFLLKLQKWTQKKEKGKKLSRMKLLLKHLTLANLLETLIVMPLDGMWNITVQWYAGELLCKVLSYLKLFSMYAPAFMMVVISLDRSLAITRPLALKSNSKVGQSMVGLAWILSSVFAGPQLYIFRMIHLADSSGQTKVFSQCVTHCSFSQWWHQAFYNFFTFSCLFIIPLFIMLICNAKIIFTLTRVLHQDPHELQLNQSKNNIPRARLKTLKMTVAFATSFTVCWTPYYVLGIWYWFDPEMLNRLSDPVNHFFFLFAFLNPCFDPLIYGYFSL

Turning to `OCCOCCO`, the Potency entry in [1], in experiment [2], in [3], in experiment [4], in experiment [5] and in [6] was “inactive” throughout. Besides, the Potency entry in experiment [7], in [8], in [9], in experiment [10], in [11] and in experiment [12] was “inactive” in each case. The Potency entry in [13], in [14], in experiment [15] and in [16] was “inactive” throughout.

On to `O=P(OCC(Br)CBr)(OCC(Br)CBr)OCC(Br)CBr` (stereo not drawn), for which the Potency entry in experiment [1], in experiment [2], in experiment [3], in experiment [4], in experiment [5] and in [6] was “inactive” throughout. Further, the Potency result in experiment [17], in experiment [18], in experiment [8], in experiment [9], in experiment [10] and in experiment [12] was “inactive” each time. For the same molecule, the Potency result in experiment [13], in experiment [15] and in [16] was “inactive” each time.

Consider `CC(C)c1ccc(OP(=O)(Oc2ccc(C(C)C)cc2)Oc2ccc(C(C)C)cc2)cc1`, for which the Potency entry in [1], in [3], in experiment [4], in experiment [5], in [7] and in [8] was “inactive” in each case. In addition, the Potency entry in experiment [9], in experiment [12], in experiment [13], in experiment [15] and in experiment [16] was “inactive” each time. Moreover, the Potency in experiment [2] is 61.6 µM (active) and inactive and 30.6 µM (active).

With `CCCCCCCCCCCC#N`, the Potency result in experiment [1], in [2], in experiment [3], in [4], in experiment [19] and in experiment [20] was “inactive” throughout. Besides, the Potency entry in [6], in experiment [7], in experiment [18], in experiment [8], in experiment [9] and in experiment [10] was “inactive” throughout. Further, the Potency entry in experiment [11], in experiment [12], in experiment [13], in experiment [15] and in experiment [16] was “inactive” in each case. For the same molecule, in experiment [5], the Potency result was “inactive and 42.3 µM (active)”.

Consider `CC(COc1ccc(Oc2ccccc2)cc1)Oc1ccccn1` (stereo not drawn), for which the Potency result in experiment [1], in experiment [3], in experiment [4], in [19], in experiment [20] and in experiment [5] was “inactive” throughout. In addition, the Potency entry in [6], in [7], in experiment [17], in experiment [18], in [8] and in experiment [9] was “inactive” throughout. Moreover, the Potency result in experiment [10], in experiment [11], in experiment [12], in experiment [13], in experiment [15] and in experiment [16] was “inactive” in each case. The Potency in [2] was 17.2 µM (active).

In the case of `O=S(=O)(c1ccc(O)cc1)c1ccc(O)cc1`, the Potency entry in [1], in experiment [2], in experiment [3], in [4], in experiment [19] and in experiment [20] was “inactive” each time. Further, the Potency result in [5], in [6], in [7], in experiment [17], in experiment [8] and in experiment [9] was “inactive” each time. The Potency result in [10], in experiment [11], in experiment [13], in [14], in experiment [15] and in [16] was “inactive” each time.

In the case of `O=NN1CCCCCCC1`, the Potency result in [1], in experiment [2], in [3], in experiment [4], in [19] and in [20] was “inactive” in each case. The Potency result in [5], in experiment [6], in [7], in [17], in experiment [8] and in [9] was “inactive” each time. Besides, the Potency result in experiment [10], in [11], in [12], in experiment [13], in experiment [14] and in experiment [15] was “inactive” each time.

In the case of `ClCCBr`, the Potency result in [1], in [2], in [3], in experiment [4], in experiment [19] and in [20] was “inactive” in each case. For the same molecule, the Potency entry in experiment [5], in [7], in experiment [17], in [18], in [8] and in experiment [9] was “inactive” throughout. Moreover, the Potency result in [10], in experiment [11], in experiment [12], in [14] and in [15] was “inactive” throughout.
